Assay outcomes as filed in PubChem.
CYP2C9 inh: blocks human cytochrome P450 2C9; inhibition, % at 5 µM; actives 20% (n = 96,000); CYP2C9 Supersomes, luciferin-H conversion, luminescence; P11712; AID 777;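 active = blocking of liver enzyme CYP2C9 beyond about 50% at 5 µM, limit read from the data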
CYP2C19 inhib: inhibitors of human CYP2C19. P33261. CYP2C19 Supersomes, luciferin-H EGE luminescence, 30 min. inhibition, % at 5 µM. actives 21% (n = 96,000). AID 778;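 active = CYP2C19 inhibition above a set limit at 5 µM in the primary screen, cut at about 50% in these data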
Target sequence (P33261 whole entry, looked up): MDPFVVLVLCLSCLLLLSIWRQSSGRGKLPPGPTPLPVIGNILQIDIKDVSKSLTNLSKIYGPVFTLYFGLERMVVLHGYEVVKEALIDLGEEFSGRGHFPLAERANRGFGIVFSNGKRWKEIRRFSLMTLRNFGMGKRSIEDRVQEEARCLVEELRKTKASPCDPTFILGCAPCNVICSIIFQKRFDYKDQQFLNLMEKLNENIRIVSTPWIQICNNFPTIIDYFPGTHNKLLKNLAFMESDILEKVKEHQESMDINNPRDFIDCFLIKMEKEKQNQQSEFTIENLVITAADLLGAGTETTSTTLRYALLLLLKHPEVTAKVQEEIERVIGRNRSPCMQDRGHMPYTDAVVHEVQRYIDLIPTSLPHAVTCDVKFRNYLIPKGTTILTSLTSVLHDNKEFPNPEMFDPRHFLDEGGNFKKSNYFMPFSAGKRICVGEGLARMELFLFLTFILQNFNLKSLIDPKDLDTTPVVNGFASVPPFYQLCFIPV
CYP2C9 activ: activators of human CYP2C9 | P11712 | actives 1.4% (n = 96,000) | recombinant CYP2C9, luciferin-H conversion, luminescence; active compounds read high; factor 1 = untreated enzyme, 0 = blocked | activation factor at 5 µM;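 active = activation factor of 2 or more for CYP2C9 at a 5 µM dose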
PostGolgi yeast: growth inhibition of a yeast mutant, post-Golgi transport screen. post-Golgi transport phenotypic cell assay. inhibition, % at 10 µM. actives 0.9% (n = 98,000). AID 739;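 also: yeast cells grown in 1536-well plates; yeast grown about 18 h at 30C before absorbance read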
PostGolgi ctrl: inhibits growth of the yeast control strain. inhibition, % at 10 µM. efflux-deficient yeast background strain, growth absorbance A615, 16 h. AID 738. actives 5% (n = 98,000)
CYP2C19 activ: cytochrome P450 2C19 (human) activation | P33261 | recombinant CYP2C19, luciferin-H EGE luminescence; active compounds read high; 0 = fully inhibited enzyme, 1 = untreated enzyme | 96,000 tested, under 10 active | activation factor at 5 µM;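 active = activation factor of at least 2 at 5 µM in the primary screen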
Hits are given with their value. The list is not random: actives were taken first. Their share in the collection is about 32%. Rule as the data show it, unless noted: active = inhibition above about 30%; inactive = the rest.

`O=C(Nc1ccccc1)c1ccc(F)c(S(=O)(=O)N2CCOCC2)c1` gave CYP2C9 inh 56, CYP2C19 inhib 57, CYP2C9 activ inactive, PostGolgi yeast inactive, PostGolgi ctrl inactive and CYP2C19 activ inactive.
For CCn1nnnc1-c1ccc(OC)c(S(=O)(=O)NCc2ccccc2)c1 the results were CYP2C9 inh inactive, CYP2C19 inhib inactive, CYP2C9 activ inactive, PostGolgi yeast inactive, PostGolgi ctrl inactive and CYP2C19 activ inactive.
Cc1ccc(Oc2nc3ccccc3n3c(C)nnc23)c(C)c1 was read as CYP2C9 inh inactive, CYP2C19 inhib inactive, CYP2C9 activ inactive, PostGolgi yeast inactive, PostGolgi ctrl inactive and CYP2C19 activ inactive.
`CCn1c(COc2ccc(=O)n(-c3ccccc3)n2)nnc1SCc1cccc(OC)c1` gave CYP2C9 inh 53.0, CYP2C19 inhib inactive, CYP2C9 activ inactive, PostGolgi yeast inactive, PostGolgi ctrl inactive and CYP2C19 activ inactive.
`CCSC1=C(C#N)C(c2ccccc2C)CC(=O)N1` (centres undefined) gave CYP2C9 inh inactive, CYP2C19 inhib inactive, CYP2C9 activ inactive, PostGolgi yeast inactive, PostGolgi ctrl inactive and CYP2C19 activ inactive.
For O=C(CSc1nc2ccccc2nc1SCC(=O)N1CCCCC1)N1CCCCC1 the results were CYP2C9 inh 95.2, CYP2C19 inhib inactive, CYP2C9 activ inactive, PostGolgi yeast inactive, PostGolgi ctrl inactive and CYP2C19 activ inactive.
Screening O=S(Cc1ccc(Br)cc1)Cc1nnc(SCc2c(Cl)cccc2Cl)n1-c1ccccc1 (centres undefined) returned CYP2C9 inh 80, CYP2C19 inhib 88, CYP2C9 activ inactive, PostGolgi yeast inactive, PostGolgi ctrl inactive and CYP2C19 activ inactive.
`O=C(CSc1nccn1-c1ccc(Cl)cc1)Nc1ccc2c(c1)OCO2` gave CYP2C9 inh 54, CYP2C19 inhib 69, CYP2C9 activ inactive, PostGolgi yeast inactive, PostGolgi ctrl inactive and CYP2C19 activ inactive.
CN(C)C(=O)COC(=O)/C=C/c1ccccc1[N+](=O)[O-] was read as CYP2C9 inh inactive, CYP2C19 inhib inactive, CYP2C9 activ 2.1, PostGolgi yeast inactive, PostGolgi ctrl inactive and CYP2C19 activ inactive.
Screening COc1ccc(Cn2nnnc2C(c2cccs2)N2CCN(c3ccccc3)CC2)cc1 (centres undefined) returned CYP2C9 inh inactive, CYP2C19 inhib inactive, CYP2C9 activ inactive, PostGolgi yeast inactive, PostGolgi ctrl inactive and CYP2C19 activ inactive.
`Cn1cc(C(=O)C(F)(F)F)c2ccccc21` gave CYP2C9 inh inactive, CYP2C19 inhib inactive, CYP2C9 activ inactive, PostGolgi yeast inactive, PostGolgi ctrl inactive and CYP2C19 activ inactive.
`COc1cccc(C(=O)Nc2cccc(-c3nnc(-c4ccco4)o3)c2)c1` gave CYP2C9 inh 70, CYP2C19 inhib 77, CYP2C9 activ inactive, PostGolgi yeast inactive, PostGolgi ctrl inactive and CYP2C19 activ inactive.
Screening COCCCNC(=O)C(=O)N/N=C/c1ccc(OCC(=O)Nc2cccc(Cl)c2C)c(OC)c1 returned CYP2C9 inh inactive, CYP2C19 inhib inactive, CYP2C9 activ inactive, PostGolgi yeast inactive, PostGolgi ctrl inactive and CYP2C19 activ inactive.
CC(C)c1c(O)nc(SCC(=O)Nc2ccc3c(c2)CCC3)[nH]c1=O was read as CYP2C9 inh inactive, CYP2C19 inhib inactive, CYP2C9 activ inactive, PostGolgi yeast inactive, PostGolgi ctrl inactive and CYP2C19 activ inactive.
For S=c1nc(-c2ccccc2)n(Cc2ccco2)c2c1CCCC2 the results were CYP2C9 inh inactive, CYP2C19 inhib inactive, CYP2C9 activ inactive, PostGolgi yeast inactive, PostGolgi ctrl inactive and CYP2C19 activ inactive.
Screening Cc1sc2nc(CN(Cc3cccs3)C(=O)C3CC3)[nH]c(=O)c2c1C returned CYP2C9 inh 88, CYP2C19 inhib 97, CYP2C9 activ inactive, PostGolgi yeast inactive, PostGolgi ctrl inactive and CYP2C19 activ inactive.
`COCCn1c(SCC(=O)Nc2sc(C)c(C)c2C#N)nnc1C(C)C` gave CYP2C9 inh 92, CYP2C19 inhib 80, CYP2C9 activ inactive, PostGolgi yeast inactive, PostGolgi ctrl inactive and CYP2C19 activ inactive.
For COc1ccccc1NC(=O)N1CCC(c2nnc(SCC(N)=O)n2C)CC1 the results were CYP2C9 inh inactive, CYP2C19 inhib inactive, CYP2C9 activ inactive, PostGolgi yeast inactive, PostGolgi ctrl inactive and CYP2C19 activ inactive.
`COc1cccc(Cn2cnc3c(NS(=O)(=O)c4cccc(Cl)c4Cl)c(C)c(C)cc32)c1` gave CYP2C9 inh 96.4, CYP2C19 inhib 84.3, CYP2C9 activ inactive, PostGolgi yeast inactive, PostGolgi ctrl inactive and CYP2C19 activ inactive.
COc1ccc(CC(=O)Nc2nnc(SCc3ccccc3)s2)cc1S(=O)(=O)N1CCOCC1 was read as CYP2C9 inh 90.4, CYP2C19 inhib 90.7, CYP2C9 activ inactive, PostGolgi yeast inactive, PostGolgi ctrl inactive and CYP2C19 activ inactive.
CCc1ccc(C(=O)Nc2cc3c(cc2Cl)OCCCO3)cc1 was read as CYP2C9 inh inactive, CYP2C19 inhib inactive, CYP2C9 activ 2.2, PostGolgi yeast inactive, PostGolgi ctrl inactive and CYP2C19 activ inactive.
Screening Cc1noc(C)c1COC(=O)CCc1nc2ccccc2c(=O)[nH]1 returned CYP2C9 inh 59, CYP2C19 inhib inactive, CYP2C9 activ inactive, PostGolgi yeast inactive, PostGolgi ctrl inactive and CYP2C19 activ inactive.
`O=C(Oc1cc(-c2ccccc2)no1)c1ccc(Cl)cc1` gave CYP2C9 inh inactive, CYP2C19 inhib inactive, CYP2C9 activ inactive, PostGolgi yeast inactive, PostGolgi ctrl inactive and CYP2C19 activ inactive.
For O=S(=O)(Nc1nc2ccccc2[nH]1)c1ccc(Cl)cc1 the results were CYP2C9 inh inactive, CYP2C19 inhib 58, CYP2C9 activ inactive, PostGolgi yeast inactive, PostGolgi ctrl inactive and CYP2C19 activ inactive.
For COc1ccc(C(=O)N(CC2CCCO2)C(C(=O)NC2CCCC2)c2ccc(Cl)cc2)cc1OC (centres undefined) the results were CYP2C9 inh inactive, CYP2C19 inhib inactive, CYP2C9 activ inactive, PostGolgi yeast inactive, PostGolgi ctrl inactive and CYP2C19 activ inactive.
Cc1ccc(S(=O)(=O)N2CCN(C3CC(=O)N(CCc4ccccc4)C3=O)CC2)cc1C (centres undefined) was read as CYP2C9 inh inactive, CYP2C19 inhib 50.4, CYP2C9 activ inactive, PostGolgi yeast inactive, PostGolgi ctrl inactive and CYP2C19 activ inactive.
For CCOC(=O)c1c(C)oc2c(F)c(F)c(F)c(F)c2c1=O the results were CYP2C9 inh inactive, CYP2C19 inhib inactive, CYP2C9 activ inactive, PostGolgi yeast inactive, PostGolgi ctrl inactive and CYP2C19 activ inactive.
Screening O=C(c1ccc(C(=O)N2CCCc3ccccc32)s1)N1CCCc2ccccc21 returned CYP2C9 inh inactive, CYP2C19 inhib 50, CYP2C9 activ inactive, PostGolgi yeast 105, PostGolgi ctrl 100 and CYP2C19 activ inactive.
CCCCC(C(=O)NCCC(C)C)N(CCCN1CCOCC1)C(=O)c1snc(C(N)=O)c1N (centres undefined) was read as CYP2C9 inh inactive, CYP2C19 inhib inactive, CYP2C9 activ inactive, PostGolgi yeast inactive, PostGolgi ctrl inactive and CYP2C19 activ inactive.
